The list is not random: actives were taken first. Their share in the collection is about 6.9%.
MCF10A rerep = DNA re-replication induction in MCF 10a cells | MCF 10A DNA re-replication, Hoechst nuclear intensity, 48 h | Potency, µM (series often up to 46.1 µM), for inactives: at the top dose activity, positive = re-replication, most hits filed as activators | actives 2.9% (n = 350,000) | AID 624296; also: potency is read from the fitted curve at half-maximal effect; % of control where 0% means no effect; nearly all actives have a fitted effect of over 50% in size
SW480 rerep = DNA re-replication induction in SW480 cells | SW480 DNA re-replication, Hoechst DNA content imaging, 48 h | Potency, µM (top dose mostly 46.1 µM), without a hit: at the top dose re-replication activation, actives largely listed as activators | actives 1.8% (n = 340,000); also: potency is read from the fitted curve at half-maximal effect; % of control where 0% means no effect; nearly all actives have a fitted effect of over 55% in size
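DNA re-replication was detected as more nuclei of elevated Hoechst intensity after 48 hr exposure to compound (23 nL pinned per well of 250 cells).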
Vif-A3F inh = blocks the Vif interaction with APOBEC3F. HeLa A3F-eYFP + Vif (tagged APOBEC3F with the HIV-1 protein that degrades it), YFP fluorescence increase. Potency, µM (titrated, usually from 46.1 µM), for the others: at the highest dose activity, negative = active. actives 0.2% (n = 390,000). AID 602313; also: potency is read from the fitted curve at half-maximal effect; % of control where 0% means no effect; nearly all actives have a fitted effect of over 65% in size
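HeLa cells stably expressing A3F-eYFP plus Vif, plated and incubated overnight at 37 deg C, then exposed to compounds overnight at 37 deg C. Blocked degradation read as raised yellow fluorescence (Ex 488/Em 500-530).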
Vif-A3G inh = blocks the Vif interaction with human APOBEC3G; HeLa A3G-eYFP + Vif (tagged APOBEC3G with the HIV-1 protein that degrades it), YFP fluorescence, overnight; Potency, µM (doses to about 46.1 µM), without a hit: at the highest dose activity, negative = active, most hits filed as inhibitors; Q9HC16; AID 602310; actives 0.076% (n = 410,000); also: potency is read from the fitted curve at half-maximal effect; % is scaled to controls: 0 for no effect and ±100 for the full control effect; nearly all actives have a fitted effect of over 60% in size
Target sequence (Q9HC16 whole entry, looked up): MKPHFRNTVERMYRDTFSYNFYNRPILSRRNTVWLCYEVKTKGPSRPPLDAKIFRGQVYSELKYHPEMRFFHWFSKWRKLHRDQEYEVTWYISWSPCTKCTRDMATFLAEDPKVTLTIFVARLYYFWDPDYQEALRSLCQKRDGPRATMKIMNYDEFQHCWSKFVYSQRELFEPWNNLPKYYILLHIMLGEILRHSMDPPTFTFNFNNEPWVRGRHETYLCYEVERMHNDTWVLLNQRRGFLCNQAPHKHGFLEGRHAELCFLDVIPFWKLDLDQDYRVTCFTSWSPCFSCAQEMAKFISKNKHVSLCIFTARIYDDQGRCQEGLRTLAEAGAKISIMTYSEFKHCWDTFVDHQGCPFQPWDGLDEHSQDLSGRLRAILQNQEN
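HeLa cells stably expressing Vif and C-terminally eYFP-tagged A3G, seeded overnight at 37 deg C, then exposed to compound by pintool overnight at 37 deg C. Rise in yellow fluorescence (Ex 488/Em 500-530, Acumen) marks blocked Vif-driven A3G degradation.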
Giardia kill = Giardia lamblia killing | Giardia lamblia trophozoite viability | activity change, % at 7.66 µM, hits read low | actives 0.15% (n = 340,000); in the data active = activity change below about -80%; inconclusive = between about -30% and that limit;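 also: parasites exposed to compound for two days anaerobically before the ATP read; % is scaled to controls: 0 for no effect and ±100 for the full control effect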
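Giardia trophozoites, 100 cells per well, were exposed to compounds for 48 hrs at 37 deg C under anaerobic conditions; viability was then read as ATP content by bioluminescence after 15-30 min at room temperature.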
IL1B secr inh = inflammasome signaling inhibition, IL-1 beta readout | actives 4.7% (n = 360,000) | activity change, % at 57.5 µM | THP-1 LPS/ATP IL-1B secretion, AlphaLISA, 16 h; stronger effect = lower value; in the data active = activity change below about -50%; inconclusive = mostly about -30% to -49%; also: % is scaled to controls: 0 for no effect and ±100 for the full control effect
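THP-1 cells pretreated 1 hr with compounds (up to 57.5 uM final), then stimulated with LPS (250 ng/mL final) plus ATP (1.25 mM final); secreted IL-1B measured by AlphaLISA after 16 hr, decreased signal indicating inhibition.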
Numbers without * were called inactive; ? = inconclusive; · = no result shown; [ ] = dose if it differs, or a comment. Unless noted, calls follow the shape of the dose curve; as a rule, active = well fitted curve in the direction sought with a large enough effect; inconclusive = small, poorly fitted or top-dose-only effect, or another doubt; inactive = no such curve, though single readings can be large; an effect the other way counts as inactive or inconclusive.

SMILES	MCF10A rerep	SW480 rerep	Vif-A3F inh	Vif-A3G inh	Giardia kill	IL1B secr inh
Cc1c(Cc2ccccc2)c(=O)oc2c(CN(C)C)c(O)c(Cl)cc12	18.4µM*	-5.7%	-9.2%	-8.4%	-6.0	18.1
O=C(/C=C/c1ccoc1)c1ccccc1O	22.2%	-1.9%	-3.6%	-1.5%	-16.9	30.3
CCc1cccc(-n2nnc(S(=O)(=O)c3ccc(OC)cc3)c2C)c1	·	·	-5.0%	1.5%	·	·
COc1ccc(CNc2n[nH]c(-c3ccco3)n2)cc1OC	·	·	-9.9%	3.2%	·	·
CC(C)N1CCc2c(sc(NC(=S)NC(=O)c3ccccc3)c2C#N)C1	-6.0%	32.8%	?	?	0.4	25.9
Cc1nc2ncnn2c(C)c1CCC(=O)N1CCN(c2ccccc2)CC1	·	·	-0.6%	4.6%	·	·
C/C(=N\NS(=O)(=O)c1ccc(Br)cc1)c1ccncc1	8.5%	3.7%	-1.6%	0.0%	-6.8	-77.6*
C=C(C)Cn1c(-c2ccccc2)nc2ccccc21	14.4%	2.8%	-3.3%	-1.1%	3.8	-27.3
Cc1cc(Cl)ccc1OCC(=O)NC1CCCC1	-15.3%	27.7%	-1.5%	-5.7%	-27.3	-84.9*
Cc1ccc(CN(c2ccc(C(=O)N3CCCC3)cc2)S(C)(=O)=O)cc1	-5.3%	-6.0%	0.6%	-0.5%	4.2	0.0
O=C(N/N=C/c1ccccn1)c1ccc(Cl)cc1	?	4.11µM*	-11.3%	-1.1%	-2.5	-101.5*
O=C(CNC(=O)c1cc(-c2ccccc2)nn1-c1ccccc1)Nc1ccccc1Br	11.6µM*	-24.1%	-16.1%	-0.9%	-8.1	37.5
COc1ccc(-c2cc(=O)oc3cc(OC(=O)C4CCCCC4)c(Cl)cc23)cc1	11.6µM*	11.6µM*	0.0%	10.9%	?	4.8
COc1ccc(NC(=O)N2CCC(CN3CCCC3)CC2)c(OC)c1	·	·	0.5%	-1.8%	·	·
C=CCn1c(=S)[nH]c2scc(-c3ccc(C)o3)c2c1=O	16.4µM*	?	0.3%	6.5%	-15.0	46.1
N=C(N)SCc1cn(-c2ccccc2)nc1-c1ccc(Br)cc1	?	17.8%	5.9%	-3.7%	6.8	-77.4*
Cc1nc(N)sc1-c1csc(Nc2ncccn2)n1	?	17.1%	-26.5%	-1.9%	-9.1	-81.1*
Cc1cc(NC(=O)c2cnn3c(C(F)(F)F)cc(-c4ccccc4)nc23)no1	12.6%	15.3%	-12.8%	0.8%	2.7	-69.4*
CCN(CC)c1ccc2cc(-c3nnc(Nc4ccc(C)cc4)s3)c(=O)oc2c1	·	·	-625.1%	4.0%	-27.3	·
CS(=O)(=O)c1ccccc1-c1nnc(NC(=O)c2ccc(S(=O)(=O)N3CCCC3)cc2)o1	22.0%	3.2%	-4.5%	-10.8%	-3.1	-2.0
O=C(Nc1nc2ccccc2s1)c1cnccn1	3.26µM*	14.6µM*	-4.1%	?	-13.5	10.6
CCCCCn1c(=NC(=O)c2cccnc2)c(C#N)cc2c(=O)n3cccc(C)c3nc21	13µM*	8.2µM*	2.2%	0.2%	7.7	20.8
Cc1nc(Cl)sc1C(=O)Nc1cccc(C(F)(F)F)c1	12.9%	14.7%	-17.9%	-6.4%	6.3	-5.0
CCN(CC)c1nc(SCCOC(=O)Nc2ccccc2)nc(N(CC)CC)n1	9.2µM*	2.7%	1.6%	0.0%	37.1	-20.1
CCOC(=O)Cn1c(=O)oc2cc(S(=O)(=O)Nc3ccccc3F)ccc21	·	·	0.5%	4.1%	·	·
SMILES	MCF10A rerep	SW480 rerep	Vif-A3F inh	Vif-A3G inh	Giardia kill	IL1B secr inh
COc1cc(C(=O)N/N=C/c2sccc2C)cc(OC)c1OC	?	1.16µM*	3.6%	?	1.6	78.6
O=C(CN1CCN(S(=O)(=O)N2CCCCCC2)CC1)Nc1ccc(Br)cc1	-0.4%	-6.1%	2.5%	0.0%	7.7	-26.9
NSc1nc(N)c2nc(-c3ccccc3)c(-c3ccccc3)nc2n1	-36.3%	-39.3%	9.2%	-16.4%	3.0	-51.5*
Cc1ccccc1/C=C/C1=NCCN1	-4.0%	-85.1%	7.4%	0.8%	-26.0	-91.8*
CCOC(=O)C1CCN(C(=O)c2cnn(-c3ccc(F)cc3)c2-n2cccc2)CC1	·	·	0.0%	2.7%	·	·
CCCCCSc1ncnc2c1sc1nc(N3CCOCC3)c3c(c12)CCCC3	·	·	1.2%	0.5%	·	·
COc1ccc2ccccc2c1C(=O)/C=C\c1ccoc1	?	3.0%	-0.8%	-11.1%	-23.3	-56.5*
COc1ccc(-n2ncc(C(=O)N3CCc4ccccc4C3)c2C2CCN(C(=O)OC(C)(C)C)CC2)cc1	·	·	1.6%	-0.9%	·	·
Cc1ccc(-c2ccc(/C=N/N3C(=O)C4C5C=CC(CC5)C4C3=O)o2)c([N+](=O)[O-])c1 (configuration not stated)	?	?	2.4%	-6.4%	-101.9*	-24.2
CC(=O)NCCC(=O)Nc1nc(-c2c[nH]c3ccccc23)cs1	2.4%	-11.5%	1.0%	-3.2%	-13.0	-4.3
COc1ccc(C(=O)C2CCCN(C(=O)c3cccc(Cn4cccn4)c3)C2)cc1F (configuration not stated)	2.1%	7.2%	-2.8%	-1.7%	1.4	-16.6
CSc1ccc(/C=C(\C#N)C(=O)NC2CCCCC2C)cc1 (configuration not stated)	18.4µM*	?	-19.1%	-9.0%	?	-119.9*
COc1ccc(/C=C/C(=O)N2CC(C)OC(C)C2)cc1OC (configuration not stated)	-3.2%	3.2%	-6.7%	0.1%	-5.0	-11.8
CC1CC(C)CN(C(=O)c2ccc(S(=O)(=O)N3CC(C)CC(C)C3)cc2)C1 (configuration not stated)	20.8%	1.5%	0.2%	2.8%	1.3	-77.0*
CC(=O)N1c2ccccc2CC1C(=O)NCc1cccc(Cl)c1 (configuration not stated)	·	·	-5.1%	3.0%	·	·
CCC(C)[C@H](NC(=O)Nc1ccc2c(c1)OCCO2)C(=O)O (some centres not stated)	?	18.4µM*	-8.2%	0.0%	-23.2	1.3
COc1ccc(-c2cc(C(F)(F)F)n3nc(C(=O)NCCN4CCOCC4)cc3n2)cc1	-7.2%	-4.5%	3.0%	2.0%	8.5	-17.9
Cc1ccccc1NC(=O)CCn1cnc2onc(-c3ccc(F)cc3)c2c1=O	·	·	2.8%	2.9%	·	·
C=C[C@H](CC(C)C)N(Cc1ccccc1)S(=O)(=O)N(Cc1ccccc1)[C@@H](C=C)CC(C)C	9.2µM*	-2.9%[9.22 µM]	5.0%	2.2%	-16.4	11.9
CCN(CC)c1ccc2c(C)cc(=O)oc2c1	25.9µM*	?	-1.8%	0.5%	-9.9	2.0
O=C(Nc1ccc(Br)cc1)C1CCN(c2ncccn2)CC1	·	·	-5.1%	0.7%	·	·
